From PubChem BioAssay
D2 ag-1: D2 dopamine receptor (human) agonism | P14416 | HEK293 T-REx D2 cells, calcium flux agonist mode | activation, % at 2 µM | 340,000 tested, 0.53% active;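 active = activation over 3 SD above normal in the single-dose calcium agonist read, cut at about 30% in these data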
Target sequence (P14416 whole entry, looked up): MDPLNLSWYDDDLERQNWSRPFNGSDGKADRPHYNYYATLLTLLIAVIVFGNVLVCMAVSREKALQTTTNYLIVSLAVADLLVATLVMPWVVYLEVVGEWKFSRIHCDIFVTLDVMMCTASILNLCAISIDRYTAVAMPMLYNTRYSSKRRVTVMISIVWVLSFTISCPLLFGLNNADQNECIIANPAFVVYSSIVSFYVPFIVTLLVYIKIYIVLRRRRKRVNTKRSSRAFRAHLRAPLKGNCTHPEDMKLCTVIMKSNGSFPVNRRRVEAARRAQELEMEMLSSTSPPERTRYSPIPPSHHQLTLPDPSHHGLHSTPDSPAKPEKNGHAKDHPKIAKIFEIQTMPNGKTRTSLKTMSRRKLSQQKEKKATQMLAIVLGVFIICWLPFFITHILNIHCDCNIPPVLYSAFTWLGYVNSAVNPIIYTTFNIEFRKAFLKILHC
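Tetracycline-induced HEK293 Trex cells with D2 receptor force-coupled to calcium signaling, plated overnight at 30 C and loaded with no-wash calcium dye. Calcium flux read kinetically for 180 s after compound addition; responses flag agonists.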
D2 antag: antagonists of human D2 dopamine receptor | P14416 | 340,000 tested, 2% active | HEK293 TREx D2 cells, calcium flux, dopamine EC80 | inhibition, % at 10 µM | AID 485344; in the data active = inhibition above about 30%; inactive = below that, where a call was filed
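Calcium mobilization kinetics were recorded at 1 s intervals in tetracycline-induced HEK293 T-REx D2 cells, first for 180 s after compound addition and then 180 s after EC80 dopamine.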
D2 PAM-1: D2 dopamine receptor (human) potentiation. 340,000 tested, 0.34% active. HEK293 T-REx D2, calcium flux, EC20 dopamine potentiation. AID 485347. potentiation, % at 10 µM;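 active = potentiation over 3 SD above the plate norm, cut at about 30% in these data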
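Using a no-wash calcium dye in inducible, force-coupled HEK293 Trex cells expressing D2, we tracked fluorescence each second for 180 s after compound, then for 180 s after EC20 dopamine to detect augmented signalling.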
D2 PAM-2: human D2 receptor positive allosteric modulation; 360,000 tested, 0.23% active; potentiation, % (test concentration not listed); P14416; AID 624464; DiscoveRx D2 beta-arrestin cells, luminescence, 90 min; 100% = 57 uM dopamine signal; in the data active = potentiation above about 50%; inconclusive = mostly about 30% to 49%
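D2 cells co-treated with compound plus 50 nM dopamine (EC20) for 90 min at 37 deg C to detect potentiation. Beta-arrestin recruitment was read as enzyme-fragment luminescence after 1 h at ambient temperature. Full response was set by 57 uM dopamine.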
D2 ag-2: human D2 receptor agonism in beta-arrestin assay | activation, % (concentration not given with the values) | P14416 | DiscoveRx PathHunter D2 beta-arrestin, luminescence, 90 min; 100% = 57 uM dopamine signal | AID 624465 | 360,000 tested, 0.084% active; in the data active = activation above about 40%; inconclusive = between about 15% and that limit
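DiscoveRx PathHunter D2 beta-arrestin cells (2,100/well) attached overnight, then compound-stimulated 90 min at 37 C in HBSS/10 mM HEPES/0.1% Tween-20 buffer; beta-galactosidase complementation read by luminescence after 1 h at ambient temperature. Dopamine 57 uM final (EC100) as control.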
D3 ag: D3 receptor agonism confirmed, beta-arrestin readout; Potency, µM (highest dose often 76.9 µM), usual class: activators; DiscoveRx D3 beta-arrestin cells, luminescence, 90 min; shares compounds with D2 ag-1; 2,300 tested, 4% active; note: nearly all actives have a fitted effect of over 70% in size
D2 ag-3: D2 receptor agonism, beta-arrestin counterscreen; shares compounds with D2 ag-1; DiscoveRx PathHunter D2 beta-arrestin, luminescence, 90 min; response scale: percent relative to full dopamine signal; Potency, µM (titrated, usually from 76.9 µM), actives largely listed as activators; 2,300 tested, 5.9% active; note: nearly all actives have a fitted effect of over 70% in size
Numbers stand for hits; i = inactive; ? = inconclusive; nt = not tested or not shown; ! = not active in a repeat. The list is not random: actives were taken first. Their share in the collection is about 2.4%. Unless noted, calls come from the whole dose curve; as a rule, active = well fitted activation curve with a large enough effect; inconclusive = small, poorly fitted or top-dose-only effect; inactive = flat fitted curve, though single readings scatter.

SMILES	D2 ag-1	D2 antag	D2 PAM-1	D2 PAM-2	D2 ag-2	D3 ag	D2 ag-3
O=C(N/N=C/c1ccccc1[N+](=O)[O-])c1cccs1	i	i	i	i	i	nt	nt
OC(CNCC1COc2ccccc2O1)COc1ccccc1F (stereo not given)	78	96	i	i	i	i	i
N#CCCN(C(=O)COC(=O)CSc1ccc(Cl)cc1)c1ccccc1	nt	nt	nt	i	i	nt	nt
Cc1ccc(NC(=O)CSc2nccn2C2CCCC2)cc1	i	nt	i	nt	nt	nt	nt
COc1ccc(Cl)cc1NC(=O)C1CCN(S(=O)(=O)c2ccc3c(c2)CCCN3C(=O)C2CCC2)CC1	i	nt	i	nt	nt	nt	nt
Cc1cccc(N2C(=O)c3cccc4c(N(C)CCO)ccc(c34)C2=O)c1	i	i	i	i	i	i	i
CCN(CC)C(=O)Cn1cc(C(=O)C(=O)N2CCN(Cc3ccccc3)CC2)c2ccccc21	58	i	i	i	i	i	i
CCC(=O)N1CCc2cc(S(=O)(=O)CCC(=O)NCCC3=CCCCC3)ccc21	nt	nt	nt	i	i	nt	nt
COCCNC(=O)c1cccc(OC2CCN(C(C)COc3ccccc3)CC2)c1 (stereo not given)	45	i	i	i	i	i	i
COc1cccc(NC(=O)N(Cc2c[nH]c3ccccc23)C2CCCCCC2)c1	i	nt	i	nt	nt	nt	nt
COc1ccc2c(CNCc3cccs3)c(C(=O)O)n(Cc3ccccc3F)c2c1	nt	nt	i	nt	nt	nt	nt
Cc1cc(-c2nnc(SCC(=O)N3C(C)CCCC3C)o2)no1 (stereo not given)	i	i	i	i	i	nt	nt
CCOc1ccc(CCNC(=O)CCc2cn(Cc3ccc(C)cc3)c3ccccc23)cc1	i	nt	i	nt	nt	nt	nt
COc1ccc(-c2c(C#Cc3ccsc3)c3cc(-c4ccc(OC)c(F)c4)ccc3n2C)cc1	i	i	i	i	i	i	i
CCCN(CC1CC1)C(=O)COC(=O)c1oc2c(F)cccc2c1C	43	41	i	i	?	i	?
Cc1cccc(OCC(O)CN2CCN(c3ccccn3)CC2)c1C (stereo not given)	72	78	i	i	?	i	?
COc1cccc(-c2csc(N3CCN(C(=S)Nc4ccccc4)CC3)n2)c1	i	i	i	i	i	nt	nt
COc1cccc(/C=C/C(=O)OCC(=O)NCCc2ccccc2)c1	46	i	i	i	i	i	i
Cc1ccc(NC(=O)CN2C(=O)C(c3ccc(C)cc3)=NC23CCCCCC3)cc1	i	nt	i	nt	nt	nt	nt
COc1ccc(NC(=O)C(=O)NCCN2CCN(C(=O)c3cccs3)CC2)cc1	i	44	i	i	i	?	i
CCCN(CCC)C(=O)CSc1nnc2cc(C)c3ccccc3n12	i	nt	i	nt	nt	nt	nt
COC(=O)C1CCN(C(=O)CSc2nc3ccc(OC)cc3[nH]2)CC1	i	i	i	i	i	nt	nt
COc1cccc(CNC(=O)c2c(C)nn(-c3cccc(C)c3)c2-n2cccc2)c1	i	nt	nt	nt	nt	nt	nt
CC(C)N(C(=O)CSc1cn(CC(=O)N2CCCCCC2)c2ccccc12)C(C)C	i	nt	i	nt	nt	nt	nt
O=C(CN1C(=O)COc2ccc(S(=O)(=O)NC3CCCC3)cc21)Nc1ccc(Cl)cc1	nt	nt	i	nt	nt	nt	nt
SMILES	D2 ag-1	D2 antag	D2 PAM-1	D2 PAM-2	D2 ag-2	D3 ag	D2 ag-3
CCCC(=O)Nc1ccc(OCC(=O)OC)cc1	i	i	i	i	i	nt	nt
COc1ccc(CC(C)N2CCN(c3ccccc3)CC2)cc1OC (stereo not given)	64.7	66.2	i	i	?	i	?
FC(F)(F)c1ccccc1CN1CCCC(N2CCN(c3ccccc3)CC2)C1 (stereo not given)	62	78	i	i	i	i	i
CN1CCc2c(sc(NC(=O)Cc3ccccc3)c2C#N)C1	78	70	i	i	i	i	?
Nc1ccc2[nH]ncc2c1	i	34	i	i	i	?	i
CCN(CC)c1ccc(NC(=S)NC(=O)Cc2ccccc2)cc1	73.2	77.2	i	i	i	i	i
COc1ccccc1CNCC(=O)Nc1cc(S(=O)(=O)N2CCCCCC2)ccc1Cl	i	85	i	i	i	i	i
Cc1cccc(C)c1NC(=O)CSc1ncc2c(n1)-c1ccc(Cl)cc1N(Cc1ccccc1)S2(=O)=O	nt	nt	i	nt	nt	nt	nt
CCCN(CCC)C(=O)c1c[nH]c2ccc(S(=O)(=O)N(C)c3ccc(Cl)cc3)cc2c1=O	i	nt	i	nt	nt	nt	nt
Cc1ccc(S(=O)(=O)N2CCN(C(=O)COC(=O)c3ccc([N+](=O)[O-])o3)CC2)c(C)c1	i	i	i	i	i	i	i
Cc1cc(NC(=O)CSCC(=O)Nc2cc(Cl)ccc2N2CCN(C)CC2)no1	i	i	i	i	i	i	i
COc1ccccc1CNC(=O)Cn1cc2c(n1)-c1c(oc(C(=O)N3CCOCC3)c1C)CC2	i	nt	i	nt	nt	nt	nt
COc1ccc(N2C(S)=C(C#N)C(=O)NC2c2ccco2)cc1 (stereo not given)	50	i	i	i	i	i	i
Cc1nc(-c2nc(-c3c(C(=O)NNC(=O)Nc4cccc(Cl)c4)noc3C)cs2)cs1	40	49	i	i	i	i	i
CCOC(=O)c1c(-c2ccc(Cl)cc2)csc1NC(=O)CNCc1ccco1	51	i	i	i	i	i	i
COc1cccc2sc(NC(=O)c3ccc(S(=O)(=O)N4CCC(C)CC4)cc3)nc12	i	nt	i	nt	nt	nt	nt
Cc1ccsc1/C=N/N=C/c1sccc1C	i	i	i	i	i	nt	nt
CCOC(=O)c1ccc(NS(=O)(=O)c2cn(C)c(C)n2)cc1	i	nt	i	nt	nt	nt	nt
Cc1cccc(-n2ncc3c(NNC(=O)c4ccccc4Cl)ncnc32)c1	i	nt	i	nt	nt	nt	nt
COc1ccccc1CNC(=O)COC(=O)CSc1ccc(C)c(C)c1	i	i	i	i	i	i	i
O=C(c1ccc(OCC2CCCO2)cc1)N1CCN(S(=O)(=O)c2cccc(F)c2)CC1 (stereo not given)	i	i	i	i	i	i	i
NC(=NC(=O)c1ccc(Cl)cc1)N1N=CCC1c1ccccc1 (stereo not given)	50	i	i	i	i	i	i
